Laboratory results published in PubChem BioAssay (NCI).
This is part of a sample that, as a whole, favours compounds with a hit. Of some 83,000 tested, about 20% had one in any assay.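 Cells were grown in 96-well plates and exposed to the test compound at a single concentration for 48 hours; results are reported as percent growth, with values below 10 considered active.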 Unmarked numbers belong to inactive results. Activity calls are given as the source filed them.

What was measured:
Assay in all cases: NCI-60 one-dose screen, 48 h (100 = growth as untreated, 0 = no growth, -100 = all killed)
Conditions in all cases: 10 µM unless noted
NCI-H23 lung = test system: NCI-H23 lung
NCI-H226 lung = test system: NCI-H226 lung
NCI-H322M lung = test system: NCI-H322M lung
HOP-62 NSCLC = test system: HOP-62 NSCLC
NCI-H460 lung = test system: NCI-H460 lung
HOP-92 NSCLC = test system: HOP-92 NSCLC
NCI-H522 lung = test system: NCI-H522 lung
A549/ATCC NSCLC = test system: A549/ATCC NSCLC
786-0 renal = test system: 786-0 renal
COLO 205 colon = test system: COLO 205 colon

Row | SMILES | growth (NCI-H23 lung) | growth (NCI-H226 lung) | growth (NCI-H322M lung) | growth (HOP-62 NSCLC) | growth (NCI-H460 lung) | growth (HOP-92 NSCLC) | growth (NCI-H522 lung) | growth (A549/ATCC NSCLC) | growth (786-0 renal) | growth (COLO 205 colon)
1 | NNc1nnc2nc(Nc3ccccc3)nc(Nc3ccc(S(N)(=O)=O)cc3)n12 | 102% | 105% | 102% | 111% | 101% | 119% | 101% | 105% | 110% | 105%
2 | CCN(CC)c1ccc(/C=N/NC(=O)c2ccc(NS(C)(=O)=O)cc2)cc1 | 36.5% | 51.8% | 27.3% | 17.4% | 8.88% (active) | 80% |  | 29.9% | 13.5% | 13.9%
3 | CC(C)C(/C=C/c1[nH]ncc1-c1cc(Cl)ccc1O)N1CCOCC1 (stereo unspecified) | 96.7% | 85.2% | 88.7% | 92.3% | 105% | 88.4% | 95.8% | 96.7% | 101% | 109%
4 | Cn1cc(-c2nc(N)nnc2-c2c[nH]c3ccc(Br)cc23)c2cc(F)ccc21 | 93.3% | 96.6% | 86.1% | 103% | 97.7% | 98.7% |  | 103% | 98.3% | 103%
5 | CN(C)S(=O)(=O)c1ccc(-c2nc(C(Cl)Cl)nc3cc(-c4ccccc4)nn23)cc1 | 85% | 96% | 99% | 70.7% | 89% | 79% |  | 82.6% | 90.6% | 69.5%
6 | CC1=C(C)C(=O)C(Nc2cccc(C)c2)=C(Br)C1=O | 85.1% | 92.2% | 98.4% | 90.7% | 103% | -35.5% (active) | 94.6% | 101% | 107% | 126%
7 | Cc1ccc(Nc2nc(SC(C)C)nc(-c3ccccc3)c2C#N)cc1 | 86.1% | 76.1% | 70.7% | 72.2% | 95.2% | 80.7% |  | 96.2% | 92.2% | 112%
8 | C#CCn1cc(/C=N/Nc2nc(-c3ccc(Br)cc3)cs2)c2ccccc21 | 86.7% | 94.7% | 93.6% | 97.5% | 97.3% | 88.9% | 88.9% | 97% | 105% | 115%
9 | COc1ccc(C(C)=C(c2ccc(OCCN(C)C)cc2)c2ccc(OCCN(C)C)cc2)cc1 | -13.7% (active) | -7.67% (active) | -2.39% (active) | -15.8% (active) | -14.8% (active) | -43.6% (active) | -60.1% (active) | -3.07% (active) | -88.5% (active) | -73% (active)
10 | Cc1ccc2c(n1)C(=O)C(Cl)=C(Nc1ccccc1C(=O)OC(C)(C)C)C2=O | 10.6% | 74.9% | 98.7% | 95.3% | 86.2% | -72% (active) |  | 102% | -79.2% (active) | -66.1% (active)
11 | Cc1ccc(C(=O)Nc2ccc(CNCCN3CCNCC3)c(C(F)(F)F)c2)cc1C#Cc1cnc2cccnn12 | 4.87% (active) | 97.1% | 55.3% | -48.8% (active) | -44.9% (active) | -28.2% (active) |  | 16% | -70.2% (active) | -53.2% (active)
12 | O=C(N/N=C\c1ccc([N+](=O)[O-])cc1)c1ccc2nc(-c3ccc(Br)cc3)[nH]c2c1 | 8.79% (active) | 62.4% | 68.2% | 29.7% | -43.8% (active) | 55% |  | 27.2% | 36.8% | -50.6% (active)
13 | NS(=O)(=O)c1ccc(Nc2nc(N/N=C/C=C/c3ccccc3)nc(Nc3ccccc3)n2)cc1 | 40.1% | 58.6% | 56.8% |  | 6.23% (active) | 83.9% | 66.4% | 69.3% | 37.6% | 55.3%
14 | COc1ccc(C(=O)c2c(N)c(C#N)cn2-c2ccc(Cl)cc2Cl)cc1 | 93.3% | 97.2% | 93.8% |  | 100% | 101% | 90.3% | 93.4% | 103% | 109%
15 | COc1cc(C(=O)c2cc(C(C)=O)c3ccc(C)cn23)cc(OC)c1OC | 48.9% | 66.3% | 66% |  | 15.9% | 97% | 38.4% | 46.7% | 50.5% | 39.8%
16 | COc1ccc(-c2nc(C#N)c(N3CCC(S(=O)(=O)N4CCOCC4)CC3)o2)cc1 | 94.5% | 93.9% | 97.2% |  | 103% | 99.3% | 89.5% | 98.1% | 94.2% | 111%
17 | CC1=C(C)C(=O)C(Nc2ccc(C)c(C)c2)=C(Br)C1=O | 76.9% | 89.6% | 102% | 104% | 99.6% | 3.51% (active) |  | 103% | 105% | 116%
18 | Cc1[nH]c(C(=O)Nc2ccccc2OCc2cccc(C(=O)NCCN)c2)cc1Cl | 102% | 101% | 92.9% |  | 100% | 84.5% | 95% | 95.2% | 81% | 102%
19 | C#CCOc1ccccc1C(OC(=O)c1ccccc1)C(=O)NC(C)(C)C(C)(C)C (stereo unspecified) | 82.4% | 82.1% | 90.4% |  | 89.7% | 71% | 73.4% | 74% | 84.7% | 85.1%
20 | Cc1ccc2c(n1)C(=O)C(Cl)=C(Nc1cccc(C)c1C)C2=O | -10.6% (active) | 18.7% | 16.9% |  | 36.8% | -1.44% (active) | -37.5% (active) | 41.5% | 21.9% | 87.7%
21 | O=C(CSc1nc2ccccc2c(=O)n1-c1ccc(S(=O)(=O)Nc2ccc(Cl)nn2)cc1)Nc1ccc(S(=O)(=O)Nc2ccc(Cl)nn2)cc1 | 100% | 99% | 101% | 104% | 101% | 107% |  | 105% | 98.7% | 111%
22 | NC1CC2(CCN(c3cnc(C(=O)Nc4cc(F)cc5cccnc45)cn3)CC2)C1 | 88.6% | 93.2% | 87.4% |  | 83.8% | 79.7% | 93.3% | 63.2% | 71.8% | 49.9%
23 | CCCCSC1=C(Cl)CN(c2ccc(Cl)cc2)C1=O | 102% | 96.1% | 107% |  | 93.4% | 96.6% | -4.15% (active) | 102% | 99.2% | 125%
24 | C#CCOc1ccc(/C=N/Nc2nc(-c3ccc(OC)cc3)cs2)cc1 | 68.9% | 63.7% | 95% |  | 77.3% | 68.6% | 70.1% | 77% | 89.2% | 96.1%
25 | O=C(CSc1nc2ccccc2c(=O)n1-c1ccc(Cl)cc1)N/N=C/c1ccc(Oc2ccc(Cl)cc2)cc1 | 3.12% (active) | 75.6% | 89.8% |  | -34.5% (active) | 2.59% (active) | 20.7% | 16.5% | -4.71% (active) | 14.6%
26 | CC(Nc1c(C#N)cnc2ccc(-c3cncc(O)c3)cc12)c1ccccc1 (stereo unspecified) | 1.12% (active) | 2.59% (active) | -36.8% (active) |  | 0.377% (active) | -3.64% (active) | -43.4% (active) | 15.9% | -1.52% (active) | 57.6%
27 | O=C1C(SCc2ccccc2)=C(Cl)CN1c1ccccc1 | 95.6% | 101% | 97.3% |  | 102% | 94.5% | -48.8% (active) | 106% | 104% | 130%
28 | COc1ccc2c(c1)C=CC1(O2)Oc2ccc(OC)cc2C=C1C (stereo unspecified) | 39.7% | 57.4% | 49.5% |  | 7.29% (active) | -6.57% (active) | 10.7% | 18.5% | 26.5% | 2.43% (active)
29 | Cc1cccc(N2CCN(C3=C(Cl)C(=O)c4ncccc4C3=O)CC2)c1 | 55.3% | 90.3% | 93.8% |  | 58.4% | 144% | 26.7% | 93.8% | 104% | 90.4%
